# Results reported in PubChem BioAssay (Tox21).
# Unmarked numbers belong to inactive results. Results filed as inconclusive are left out. A call without a number means that no potency is given here. Active and inactive are the calls of the source. Unless noted, calls follow the shape of the full dose curve.
# Columns and labels:
# [1] = Nuclear factor erythroid 2-related factor 2/antioxidant responsive element (Nrf2/ARE) small molecule agonists: qHTS cell viability counter screen in human keratinocytes (AID 1919968; active = well fitted curve in the direction sought with a large enough effect in the repeat runs; an effect the other way counts as inactive or inconclusive; also: nearly all actives have a fitted effect of over 55% in size; also: potency is read from the fitted curve at half-maximal effect)
# Outline: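 HaCaT ARE reporter line, 1,500 cells/well; 5 h settle, 37 C/5% CO2; cpd in DMSO pinned; 23 h exposure; CellTiter-Fluor, 1 h; fluorescence.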
# [2] = biological target: Gonadotropin-releasing hormone receptor (Homo sapiens) (UniProt P30968); assay: Human gonadotropin-releasing hormone receptor (GnRHR) small molecule agonists, calcium flux assay in GnRHR-HEK293 cells (AID 1920063); also: nearly all actives have a fitted effect of over 35% in size
# Gonadotropin-releasing hormone receptor (Homo sapiens), sequence (P30968 whole entry, looked up): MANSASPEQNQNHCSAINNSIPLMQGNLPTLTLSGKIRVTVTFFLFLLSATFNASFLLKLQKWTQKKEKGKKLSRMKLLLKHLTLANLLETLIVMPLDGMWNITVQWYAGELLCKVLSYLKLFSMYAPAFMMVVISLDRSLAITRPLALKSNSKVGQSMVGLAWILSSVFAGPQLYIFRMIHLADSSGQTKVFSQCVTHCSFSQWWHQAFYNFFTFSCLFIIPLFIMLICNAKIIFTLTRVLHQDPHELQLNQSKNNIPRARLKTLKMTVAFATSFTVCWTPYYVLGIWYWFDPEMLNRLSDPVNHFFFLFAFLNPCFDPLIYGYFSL
# Outline: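 GnRHR-HEK293, 1500 cells/well, 18 h 37 C/5% CO2; Ca dye 1 h 37 C; cpd pinned (DMSO), agonist mode; kinetic FL 480/540, 3 min, 1 s reads; 15 conc, n=3.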
# [3] = biological target: KiSS-1 receptor (Homo sapiens) (UniProt Q969F8); assay: Human kisspeptin (KISS1R) small molecule agonists, calcium flux assay in KISS1R-HEK293 cells (AID 1920064; active = well fitted curve in the direction sought with a large enough effect in the repeat runs; an effect the other way counts as inactive or inconclusive)
# KiSS-1 receptor (Homo sapiens), sequence (Q969F8 whole entry, looked up): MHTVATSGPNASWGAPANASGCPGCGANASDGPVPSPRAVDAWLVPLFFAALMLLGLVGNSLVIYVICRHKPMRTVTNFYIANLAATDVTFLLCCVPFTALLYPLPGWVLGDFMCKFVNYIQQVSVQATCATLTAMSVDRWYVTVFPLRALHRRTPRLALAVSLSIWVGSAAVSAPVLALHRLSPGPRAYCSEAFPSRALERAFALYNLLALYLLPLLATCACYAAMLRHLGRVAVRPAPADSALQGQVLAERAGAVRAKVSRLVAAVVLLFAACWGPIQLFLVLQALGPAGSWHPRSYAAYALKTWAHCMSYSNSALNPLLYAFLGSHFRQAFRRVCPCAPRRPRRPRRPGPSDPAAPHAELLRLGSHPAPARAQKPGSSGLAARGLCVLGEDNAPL
# Outline: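 Stable human KISS1R HEK293 line; 18 h plating, 37 C/5% CO2; calcium dye 1 h 37 C; compound pin transfer; kinetic fluorescence Ex/Em 480/540, 3 min.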
# [4] = G protein-coupled receptor (GPCR) small molecule agonists, calcium flux assay: HEK293 wild type cell line counter screen (AID 1920065)
# Outline: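 Kinetic fluorescence at Ex/Em 480/540, recorded every second over 3 min, served as the read-out after compound addition. Each compound was tested at 15 concentrations in triplicate on cells pre-loaded with calcium dye for 1 h.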
# [5] = p53 small molecule agonists, cell-based qHTS assay with human liver microsomes (AID 1963577);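 also: p53 response element beta-lactamase reporter cells with liver microsomes plus NADPH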
# Outline: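 Steps: plate p53RE-bla cells, incubate 5 h at 37 C; add compound in DMSO; add microsomes (0.5 mg/mL final) and NADPH (0.5 mg/mL final); incubate 16 h at 37 C; add LiveBLAzer, 2 h RT; read fluorescence.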
# [6] = p53 small molecule agonists, cell-based qHTS assay with rat liver microsomes (AID 1963578)
# Outline: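 Metabolic activation is supplied by rat liver microsomes with NADPH (each 0.5 mg/mL final). p53RE-bla cells incubate with compound 16 h at 37 C; reporter activity is measured by LiveBLAzer fluorescence.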
# [7] = p53 small molecule agonists, cell-based qHTS assay: qHTS cell viability counter screen (AID 1963581); also: nearly all actives have a fitted effect of over 45% in size; also: potency is read from the fitted curve at half-maximal effect
# Outline: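 HCT-116 p53RE-bla cells, 4,000/well, plated 5 h before compound pin transfer; 16 h at 37 C; bla substrate 2 h RT; then CellTiter-Glo, 30 min RT, luminescence.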
# [8] = p53 small molecule agonists, cell-based qHTS assay (AID 1963582; active = well fitted activation curve with a large enough effect in the signal ratio in the repeat runs, not every such curve was filed as active; the % refers to the signal ratio)
# Outline: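 Reporter line: p53RE-bla. Pre-incubation 5 h, 37 C, 5% CO2; compound (DMSO, pin tool) 16 h, 37 C; B/G FRET substrate 2 h RT; fluorescence intensity read.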
# [9] = biological target: 5-hydroxytryptamine receptor 2A (Homo sapiens) (UniProt P28223); assay: 5-hydroxytryptamine receptor 2A (HTR2A) small molecule antagonists, cell-based qHTS assay (AID 1963586); also: nearly all actives have a fitted effect of over 45% in size
# 5-hydroxytryptamine receptor 2A (Homo sapiens), sequence (P28223 whole entry, looked up): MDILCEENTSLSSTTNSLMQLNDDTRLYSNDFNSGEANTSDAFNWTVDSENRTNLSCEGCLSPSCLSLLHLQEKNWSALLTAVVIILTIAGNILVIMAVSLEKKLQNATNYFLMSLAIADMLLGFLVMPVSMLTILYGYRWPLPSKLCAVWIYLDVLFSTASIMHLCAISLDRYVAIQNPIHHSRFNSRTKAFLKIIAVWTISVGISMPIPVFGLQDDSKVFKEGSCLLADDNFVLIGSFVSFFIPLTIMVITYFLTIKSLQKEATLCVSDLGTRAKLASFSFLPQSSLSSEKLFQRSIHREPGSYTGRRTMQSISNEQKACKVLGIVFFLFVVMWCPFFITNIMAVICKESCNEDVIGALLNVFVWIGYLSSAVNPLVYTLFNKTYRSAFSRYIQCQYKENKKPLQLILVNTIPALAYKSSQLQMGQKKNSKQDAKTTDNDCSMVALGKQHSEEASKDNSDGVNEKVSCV
# Outline: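 Antagonist-mode intracellular calcium assay: DOI (4 nM) added after 5 min compound pre-incubation at room temperature to dye-loaded HTR2A-CHO cells. Fluorescence followed for 3 min, sampled every second.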
# [10] = biological target: Muscarinic acetylcholine receptor M1 (Homo sapiens) (UniProt P11229); assay: Cholinergic receptor muscarinic 1 (CHRM1) small molecule antagonists, cell-based qHTS assay (AID 1963588); also: nearly all actives have a fitted effect of over 40% in size; also: potency is read from the fitted curve at half-maximal effect
# Muscarinic acetylcholine receptor M1 (Homo sapiens), sequence (P11229 whole entry, looked up): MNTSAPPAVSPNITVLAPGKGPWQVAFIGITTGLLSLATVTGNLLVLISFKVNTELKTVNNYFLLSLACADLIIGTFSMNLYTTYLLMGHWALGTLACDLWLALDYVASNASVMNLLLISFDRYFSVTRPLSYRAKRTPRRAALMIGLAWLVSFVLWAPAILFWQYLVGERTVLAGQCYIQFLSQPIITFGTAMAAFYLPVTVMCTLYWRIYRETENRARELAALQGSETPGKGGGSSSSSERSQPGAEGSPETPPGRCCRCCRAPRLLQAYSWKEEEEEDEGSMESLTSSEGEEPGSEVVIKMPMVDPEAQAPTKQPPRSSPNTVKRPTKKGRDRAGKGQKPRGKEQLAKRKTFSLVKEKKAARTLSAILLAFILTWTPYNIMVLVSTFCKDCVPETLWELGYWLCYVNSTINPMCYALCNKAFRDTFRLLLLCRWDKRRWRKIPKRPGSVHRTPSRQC
# Outline: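 CHRM1-CHO calcium-flux assay, antagonist mode. Cells were seeded 18 h, dye-loaded 1 h at 37 C and given compound for 5 min at RT, then acetylcholine was added at 50nM. FDSS fluorescence was read 3 min; 15 concentrations, three runs.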
# [11] = biological target: Muscarinic acetylcholine receptor M1 (Homo sapiens) (UniProt P11229); assay: Cholinergic receptor muscarinic 1 (CHRM1) small molecule agonists, cell-based qHTS assay (AID 1963589); also: nearly all actives have a fitted effect of over 35% in size
# Outline: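 Human M1 in stable CHO line; 18 h plating, 1 h dye load 37 C; cpd added (agonist mode); Ca2+ fluorescence kinetic read, 1 s intervals; 15 conc, 3 runs.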
# [12] = cAMP Responsive Elements (CRE) small molecule agonists, cell-based qHTS assay (AID 1963590)
# Outline: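 HEK 293T CRE-bla, 2,000 cells/well, 18 h preincubation 37 C/5% CO2; cpds (DMSO) pinned, 3 h; LiveBLAzer B/G FRET substrate, 2 h RT.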
# [13] = cAMP Responsive Elements (CRE) small molecule antagonists, cell-based qHTS assay (AID 1963591; active = well fitted inhibition curve with a large enough effect in the signal ratio in the repeat runs, not every such curve was filed as active; the % refers to the signal ratio; also: potency is read from the fitted curve at half-maximal effect)
# Outline: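 Beta-lactamase reporter read by FRET substrate (LiveBLAzer B/G) after 2 h at room temperature. CRE-bla HEK293T cells had received compound plus 0.25 uM (final) NKH477 for 3 h at 37 °C.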
# [14] = biological target: Beta-2 adrenergic receptor (Homo sapiens) (UniProt P07550); assay: Adrenergic beta2 receptor (ADRB2) small molecule antagonists, cell-based qHTS assay (AID 1963592); also: series mostly up to about 92 µM; nearly all actives have a fitted effect of over 50% in size
# Beta-2 adrenergic receptor (Homo sapiens), sequence (P07550 whole entry, looked up): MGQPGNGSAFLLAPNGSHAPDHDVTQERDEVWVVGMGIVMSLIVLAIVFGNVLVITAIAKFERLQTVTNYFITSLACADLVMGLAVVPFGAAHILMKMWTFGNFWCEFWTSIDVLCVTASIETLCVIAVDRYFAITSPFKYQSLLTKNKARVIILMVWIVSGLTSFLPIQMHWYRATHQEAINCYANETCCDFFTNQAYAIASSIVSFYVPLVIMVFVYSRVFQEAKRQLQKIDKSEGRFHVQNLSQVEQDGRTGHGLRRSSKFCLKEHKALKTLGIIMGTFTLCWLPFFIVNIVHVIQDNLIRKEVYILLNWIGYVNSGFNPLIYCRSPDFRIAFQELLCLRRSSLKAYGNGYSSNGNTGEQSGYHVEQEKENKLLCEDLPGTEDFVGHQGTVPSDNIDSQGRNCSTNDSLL
# Outline: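 Cells (CHO, stable ADRB2 overexpression) incubated 18-20hr at 37C; compounds added from DMSO; agonist mix (1nM isoproterenol, 100uM IBMX, 25uM Ro-20-1724) added; 0.5hr RT; d2-cAMP and anti-cAMP-cryptate added; 1hr RT; 665/615 nm read.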
# [15] = biological target: Beta-2 adrenergic receptor (Homo sapiens) (UniProt P07550); assay: Adrenergic beta2 receptor (ADRB2) small molecule agonists, cell-based qHTS assay (AID 1963593);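 also: CHO cells stably overexpressing human ADRB2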
# Outline: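 CHO cells stably over-expressing ADRB2 were plated overnight at 37C, then dosed with compounds plus a stimulation mix containing 100uM IBMX and 25uM Ro-20-1724 for 0.5hr at room temperature. cAMP was measured by HTRF competition, 1hr.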
# [16] = biological target: D(2) dopamine receptor (Homo sapiens) (UniProt P14416); assay: Dopamine D2 receptor (DRD2) small molecule antagonists, cell-based qHTS assay (AID 1963595; active = well fitted inhibition curve with a large enough effect in the signal ratio in the repeat runs, with a control signal flat; the % refers to the signal ratio)
# D(2) dopamine receptor (Homo sapiens), sequence (P14416 whole entry, looked up): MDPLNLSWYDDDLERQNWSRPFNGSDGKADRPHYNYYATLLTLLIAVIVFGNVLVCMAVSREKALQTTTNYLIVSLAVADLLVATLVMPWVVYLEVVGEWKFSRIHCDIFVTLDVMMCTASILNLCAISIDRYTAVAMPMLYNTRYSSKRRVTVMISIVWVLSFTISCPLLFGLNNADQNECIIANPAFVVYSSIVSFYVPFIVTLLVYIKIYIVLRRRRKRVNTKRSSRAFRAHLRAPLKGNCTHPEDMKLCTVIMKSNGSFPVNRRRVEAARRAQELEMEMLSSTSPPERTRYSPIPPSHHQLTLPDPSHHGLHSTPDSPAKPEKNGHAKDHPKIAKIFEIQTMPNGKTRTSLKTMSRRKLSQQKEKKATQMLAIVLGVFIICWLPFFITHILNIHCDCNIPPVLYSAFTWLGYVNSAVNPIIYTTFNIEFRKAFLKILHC
# Outline: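 HEK293 cells stably expressing DRD2 were preincubated with 0.1 mM Ro20-1724, then with compound for 10 min at room temperature. Cells were stimulated with 200 nM NKH477 plus 12 nM quinpirole for 30 min, and cAMP was read by HTRF.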
# [17] = p53 small molecule agonists, cell-based qHTS assay with rat liver microsomes: qHTS cell viability counter screen (AID 1963580); also: nearly all actives have a fitted effect of over 45% in size
# Outline: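 p53RE-bla HCT-116 cells were exposed 16 h at 37 C to compounds with rat liver microsomes (0.5 mg/mL) and NADPH (0.5 mg/mL). Viability was measured in the same wells as ATP content by CellTiter-Glo luminescence.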
# [18] = biological target: D(2) dopamine receptor (Homo sapiens) (UniProt P14416); assay: Dopamine D2 receptor (DRD2) small molecule agonists, cell-based qHTS assay (AID 1963594); also: nearly all actives have a fitted effect of over 35% in size
# Outline: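 HEK293 cells stably expressing human DRD2, pre-treated with PDE inhibitor Ro20-1724 (0.1 mM final) and compound 10 min at room temperature, then stimulated with NKH477 (200nM […]) for 30 min. cAMP read by HTRF (665/620 nm).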
# [19] = biological target: 5-hydroxytryptamine receptor 2A (Homo sapiens) (UniProt P28223); assay: 5-hydroxytryptamine receptor 2A (HTR2A) small molecule agonists, cell-based qHTS assay (AID 1963587); also: nearly all actives have a fitted effect of over 30% in size
# Outline: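 CHO cells stably expressing human HTR2A, plated 18 h, loaded with calcium dye 1 h at 37 C. Agonist mode: compounds added and intracellular calcium fluorescence recorded kinetically for 2 min at 1 sec intervals.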
# [20] = p53 small molecule agonists, cell-based qHTS assay with human liver microsomes: qHTS cell viability counter screen (AID 1963579); also: nearly all actives have a fitted effect of over 45% in size; also: potency is read from the fitted curve at half-maximal effect
# Outline: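 After the 460/530 nm beta-lactamase read, CellTiter-Glo was added to the same wells and luminescence measured after 30 min at room temperature, giving viability of p53RE-bla cells treated 16 h with compounds plus microsomes and NADPH.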
Structure (SMILES),Potency [1],Potency [2],Potency [3],Potency [4],Potency [5],Potency [6],Potency [7],Potency [8],Potency [9],Potency [10],Potency [11],Potency [12],Potency [13],Potency [14],Potency [15],Potency [16],Potency [17],Potency [18],Potency [19],Potency [20]
OC[C@H]1O[C@@H](OCCc2ccc(O)cc2)[C@H](O)[C@@H](O)[C@@H]1O,inactive,inactive,inactive,inactive,inactive,inactive,inactive,inactive,inactive,inactive,inactive,inactive,inactive,inactive,inactive,inactive,–,–,–,–
O=C1c2ccccc2C(=O)N1CCc1noc(-c2ccc(CN3CCCCCC3)s2)n1,inactive,inactive,inactive,inactive,inactive,inactive,inactive,–,inactive,0.273 µM (active),inactive,–,–,inactive,–,–,inactive,inactive,–,–
CC(=O)OC(OC(C)=O)c1ccc([N+](=O)[O-])o1,62.2 µM (active),inactive,inactive,inactive,–,inactive,–,–,–,inactive,inactive,–,–,–,–,–,–,inactive,inactive,–
Cc1cc(O)c2c(O)c3c(O)cccc3cc2c1,inactive,inactive,inactive,inactive,–,inactive,inactive,–,–,inactive,inactive,–,–,–,–,inactive,inactive,inactive,inactive,inactive
CC(=O)OCC(C)OC(C)=O (stereo unspecified),inactive,inactive,inactive,inactive,–,inactive,–,inactive,inactive,inactive,inactive,inactive,inactive,inactive,–,inactive,inactive,inactive,inactive,inactive
Cc1nn(C)c(Oc2ccccc2)c1/C=N/OCc1ccc(C(=O)OC(C)(C)C)cc1,inactive,inactive,inactive,inactive,–,inactive,inactive,–,inactive,inactive,inactive,–,–,inactive,inactive,–,inactive,inactive,inactive,inactive
CC1(C)CCC[C@]2(C)[C@H]3CCO[C@]3(C)CC[C@@H]12,inactive,inactive,inactive,inactive,–,–,inactive,–,inactive,inactive,inactive,inactive,inactive,inactive,inactive,inactive,inactive,inactive,inactive,inactive
COP(=O)(OC)OC(c1ccc(Cl)cc1)P(=O)(OC)OC (stereo unspecified),inactive,inactive,inactive,inactive,–,–,inactive,–,inactive,inactive,inactive,inactive,inactive,inactive,–,–,inactive,–,inactive,inactive
Oc1ccc(C2(c3ccc(O)cc3)CC3CC2C2CCCC32)cc1 (stereo unspecified),29.4 µM (active),inactive,inactive,inactive,–,inactive,34.9 µM (active),–,–,inactive,inactive,–,65.9 µM (active),inactive,inactive,–,–,inactive,–,17.5 µM (active)
O=c1[nH]c(=O)n([C@H]2C[C@H](O)[C@@H](CO)O2)cc1F,inactive,inactive,inactive,inactive,–,inactive,–,–,–,–,–,–,inactive,inactive,–,inactive,inactive,–,–,inactive
CCc1ncc(C)[nH]1,inactive,inactive,inactive,inactive,–,inactive,inactive,inactive,inactive,inactive,inactive,inactive,–,inactive,–,inactive,–,inactive,inactive,inactive
CC1=CC(=O)/C(=C(/C)O)C(=O)O1,inactive,inactive,inactive,inactive,–,inactive,–,inactive,–,inactive,inactive,inactive,inactive,inactive,–,–,inactive,inactive,inactive,inactive
c1ccc2c(c1)CCCC2C1=NCCN1 (stereo unspecified),inactive,inactive,inactive,inactive,–,–,inactive,–,inactive,inactive,inactive,inactive,inactive,inactive,inactive,–,inactive,inactive,inactive,inactive
N[C@@H](CS)C(=O)O,inactive,inactive,inactive,inactive,–,inactive,inactive,inactive,–,inactive,inactive,inactive,inactive,inactive,–,inactive,inactive,inactive,inactive,inactive
